Laboratory results published in PubChem BioAssay (NCATS).
Results filed as inconclusive are left out. Where a call stands in place of a potency, no number is given. Active and inactive are the calls of the source. The call rests on the fitted dose curve; in most records, active means well fitted inhibition curve with a large enough effect; inconclusive means small, poorly fitted or top-dose-only effect; inactive means no such curve, though single readings can be large or run the other way. Where a SMILES comes first, the peptide text is derived from it. The star is where a group is joined. βNA = c1ccc2cc(N*)ccc2c1; Cbz = O=C(OCc1ccccc1)*

test system: Zika virus NS2B-NS3 protease (linked construct); experiment: Primary screen NINDS Rhodamine qHTS for Zika virus inhibitors (AID 1347160); details: purified NS2B-NS3 protease, Rhodamine110 substrate fluorescence; series mostly up to 33.1 µM; further: nearly all actives have a fitted effect of over 55% in size
Summary of the method: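 Kinetic fluorescence (Ex 480 nm, Em 540 nm) over 15 min with 1.5 microM Rhodamine110 peptide and 25 nM linked protease.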
Potency means the concentration at half of the fitted maximal effect.

Row | SMILES | Potency
1 | CCC(C)C(C(=O)O)N1Cc2c(OCC=C(C)C)c(C)c(OC)c(C(=O)O)c2C1=O (centres undefined) | inactive
2 | C[C@@H]1O[C@@H](O[C@H]2[C@H](O)[C@@H](O)[C@H](OC(=O)[C@]34CCC(C)(C)C[C@H]3C3=CCC5[C@@]6(C)CC[C@H](O[C@@H]7O[C@H](C(=O)O)[C@@H](O)[C@H](O)[C@H]7O)C(C)(C)C6CC[C@@]5(C)[C@]3(C)CC4)O[C@@H]2CO)[C@H](O)[C@H](O)[C@H]1O (some centres undefined) | inactive
3 | NC1(c2ccc(NC(=O)c3ccnc(-c4cc(C(=O)O)ccn4)c3)cc2)CC1 | inactive
4 | Cc1c(-c2ccc3c(c2)OCO3)oc2ccc(C(O)C(C)O)cc12 (centres undefined) | inactive
5 | O=C(O)c1cc(C(F)(F)F)ccc1N1CC[C@H](OCc2ccccn2)C1 | inactive
6 | C=C1C2(C)CC3C4(C)OC(C5OC56C4=CC(=O)OC6(C)C)C3(C)C13C(=O)OC(C)C3(O)C2=O (centres undefined) | inactive
7 | CC(C)[C@@H](C(=O)O)N1Cc2c(cc(O)c3c2O[C@]2(C3)[C@H](C)CCC3C(C)(C)[C@H](O)[C@H](O)C[C@@]32C)C1=O (some centres undefined) | 7.94 µM (active)
8 | CC(C)(O)C1CC=C(C(=O)OC[C@H]2O[C@@H](Oc3cc(C(=O)O)cc(O)c3O)[C@H](O)[C@@H](O)[C@@H]2O)CC1 (some centres undefined) | inactive
9 | CC(=O)OC1CC2C(C)(C)C(=O)C=CC2(C)C2CC(=O)C3=C(CCC3C3=CC(O)OC3=O)C12C (centres undefined) | inactive
10 | COc1cc(/C=C/C(=O)O[C@@H]2O[C@H](CO)[C@@H](O)[C@H](O)[C@H]2O)ccc1O | 8.91 µM (active)
11 | CC(C)Oc1ccc(-c2nc(-c3cccc4c3CCC4NCCC(=O)O)no2)cc1C#N (centres undefined) | inactive
12 | C=C(C)C1CCC2(C(=O)OC3OC(COC4OC(CO)C(O)C(O)C4O)C(OC4OC(C)C(O)C(O)C4O)C(O)C3O)CCC3(C(=O)O)C(CCC4C5(C)CCC(=O)C(C)(C)C5CCC43C)C12 (centres undefined) | inactive
13 | C=C1C(=O)OC2CC(COC(=O)C(C)C)=C(C(C)CCCOC(C)=O)[C@@H](OC(C)=O)C12 (some centres undefined) | inactive
14 | COc1ccc(C(=O)OC2C3C=COC(OC4OC(CO)C(O)C(O)C4O)C3C3(CO)OC23)cc1OC (centres undefined) | inactive
15 | O=C(O)CC1(O)C(=O)Nc2ccccc21 (centres undefined) | inactive
16 | C=C(C)C1Cc2c(ccc3c2OCC(c2ccc(O)cc2O)C3)O1 (centres undefined) | inactive
17 | CC(C)CC(NC(=O)OCc1ccccc1)C(=O)NC(CC(C)C)C(=O)NC(CCC(=O)O)C(=O)Nc1ccc2ccccc2c1 (stereo not drawn) (Cbz-Leu-Leu-Glu-βNA; configuration not given here) | 11.2 µM (active)
18 | C=C1Cc2c(Cl)cc3[nH]c4c5c3c2[C@@]2(O)[C@@H]1C[C@@H]2C(C)(C)O[C@H]5C1CC[C@@]2(O)[C@@]35O[C@@H]3[C@H]3OC(C)(C)[C@H]3O[C@H]5CC[C@]2(C)[C@@]41C (some centres undefined) | inactive
19 | C=C(C(=O)O)C1CC(OC(=O)CC(C)CC)C2(C)CCCC(=C)C2C1 (centres undefined) | inactive
20 | COc1c2c(c(C)c3c1C(=O)OC3)OC1(C)CC(O)C34OC(OC)(CCC3(C)C1C2)OC4(C)CO (centres undefined) | inactive

Row | SMILES | Potency
21 | CC(C/C=C/C(C)(C)O)C1CCC(C)(O)C(O)C1 (centres undefined) | inactive
22 | CC(=O)Nc1cccc2c1c(Sc1ccc(Cl)cc1)c(C)n2CC(=O)O | inactive
23 | C/C(=C\CCC(C)(C)O)CCO[C@@H]1O[C@H](CO[C@@H]2O[C@@H](C)[C@H](O)[C@@H](O)[C@H]2O)[C@@H](O)[C@H](O)[C@H]1O | inactive
24 | C=C1C(=O)O[C@@H]2/C=C(\C)CC/C=C(\C(=O)O[C@@H]3O[C@H](CO)[C@@H](O)[C@H](O)[C@H]3O)CC[C@@H]12 | inactive
25 | C[C@@H]1O[C@@H](O[C@H]2[C@@H]3C=CO[C@@H](O[C@@H]4O[C@H](CO)[C@@H](O)[C@H](O)[C@H]4O)[C@@H]3[C@@]3(CO)O[C@@H]23)[C@H](OC(=O)/C=C/c2ccc(O)cc2)[C@H](O)[C@H]1O | inactive
26 | C=C1C(O)CC2C(C(=O)O)=COC(OC3OC(CO)C(O)C(O)C3OC(=O)/C=C\c3ccc(O)cc3)C12 (centres undefined) | inactive
27 | COc1cc(/C=C/C(=O)OC[C@H]2O[C@@H](OC3CC(C)=C(C(=O)O)C(C)(C)C3)[C@H](O)[C@@H](O)[C@@H]2O)cc(OC)c1O (some centres undefined) | inactive
28 | CC1CCC2C(C)(C)C(O)C(O)CC2(C)C12Cc1c(O)cc(CO)c(C=O)c1O2 (centres undefined) | inactive
29 | CC1=C2CC(=O)C(C)CC/C=C(\C)CC2(O)OC1=O (centres undefined) | inactive
30 | C=C1CC[C@H]2[C@@](C)(CCC(O)[C@@]2(C)CO)[C@@H]1/C=C/C(=C\C(=O)O)C(=O)O (some centres undefined) | inactive
31 | CC1(C)CC[C@]2(C(=O)O[C@@H]3O[C@H](CO)[C@@H](O)[C@H](O)[C@H]3O)CC[C@]3(C)C(=CCC4[C@@]5(C)C[C@@H](O)[C@H](O)[C@@](C)(CO)C5[C@H](O)C[C@]43C)C2[C@@H]1O (some centres undefined) | inactive
32 | CC1=CC(=O)CC(C)(C)C1/C=C/C(C)OC1OC(COC2OCC(O)C(O)C2O)C(O)C(O)C1O (centres undefined) | inactive
33 | COc1cccc(Cn2ncc3c4sc(S(C)=O)cc4n(C)c3c2=O)c1 (centres undefined) | inactive
34 | C[C@H]1CCN2C[C@]34C[C@@]5(C(=O)Nc6c5ccc5c6OC=CC(C)(C)O5)C(C)(C)C3C[C@]12C(=O)N4C (some centres undefined) | inactive
35 | C[C@@H]1O[C@@H](O[C@H]2[C@@H]3C=CO[C@@H](O[C@@H]4O[C@H](CO)[C@@H](O)[C@H](O)[C@H]4O)[C@@H]3[C@@]3(CO)O[C@@H]23)[C@H](O)[C@H](OC(=O)/C=C/c2ccc(O)c(O)c2)[C@H]1O | inactive
36 | C=C[C@H]1[C@H](O[C@@H]2O[C@H](CO)[C@@H](O)[C@H](O)[C@H]2O)OC=C2C(=O)N3Cc4c([nH]c5ccccc5c4=O)[C@@H]3C[C@H]21 | inactive
37 | CC1(CO)CCCC2(C)C1C(OC(=O)c1ccccc1)CC1C(=O)OCC12O (centres undefined) | inactive
38 | COc1cccc(OC)c1-c1nc(C(=O)N[C@@H](CC(C)C)C(=O)O)cn1-c1ccnc2cc(Cl)ccc12 | inactive
39 | CC(C(=O)Nc1cc(C#N)ccc1CCCC(=O)O)c1ccc(F)c2ccccc12 (centres undefined) | inactive
